High-throughput results: PubChem BioAssay, The Scripps Research Institute Molecular Screening Center
MITF inh – inhibitors of human MITF | 0.91% of 650,000 active | inhibition, % at 2.6 µM | O75030 | AID 1259374 | AlphaScreen MITF homodimerization, bead proximity signal; in the data active means inhibition above about 50%;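 further: 0% = vehicle wells with protein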
Target sequence (O75030 whole entry, looked up): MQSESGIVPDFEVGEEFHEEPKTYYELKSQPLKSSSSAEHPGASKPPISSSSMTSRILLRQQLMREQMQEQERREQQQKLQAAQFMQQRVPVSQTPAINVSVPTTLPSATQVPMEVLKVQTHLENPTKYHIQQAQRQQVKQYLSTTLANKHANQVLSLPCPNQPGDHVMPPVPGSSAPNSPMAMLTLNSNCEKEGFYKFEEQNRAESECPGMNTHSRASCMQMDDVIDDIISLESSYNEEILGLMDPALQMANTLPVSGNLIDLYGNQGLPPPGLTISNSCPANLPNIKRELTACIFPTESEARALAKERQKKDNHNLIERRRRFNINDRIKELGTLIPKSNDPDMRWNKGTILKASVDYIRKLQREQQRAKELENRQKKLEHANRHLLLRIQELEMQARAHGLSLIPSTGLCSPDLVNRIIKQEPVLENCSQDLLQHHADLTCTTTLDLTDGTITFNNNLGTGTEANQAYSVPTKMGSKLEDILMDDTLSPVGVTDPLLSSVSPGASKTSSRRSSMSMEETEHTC
GPR151 activ – human GPR151 activation; Q8TDV0; PathHunter beta-arrestin GPR151 cells, luminescence; activation, % at 11.2 µM; 1% of 650,000 active; AID 1508602; in the data active means activation above about 4.9%;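 further: 0% = median of compound wells and 100% = cells with positive control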
FBW7 act – activators of human E3 ligase FBW7; AlphaScreen FBW7–phospho-cyclin E peptide binding, activator screen; normalized activity (activation), % at 26.1 µM; 0.13% of 650,000 active; AID 1259310; in the data active means normalized activity above about 1.9%;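 further: purified mutant Fbw7 with reduced substrate affinity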
TEAD-YAP block – TEAD-YAP interaction inhibition; inhibition, % at 9.12 µM; 1.4% of 640,000 active; HEK-TIYL cells, TEAD-Gal4/YAP UAS-luciferase luminescence; AID 1259422; in the data active means inhibition above about 32%;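 further: 0% = median of test compound wells and 100% = reference inhibitor wells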
GPR151 confirm – human GPR151 activation, confirmation screen; shares compounds with GPR151 activ; 6,700 tested, under 10 active; GPR151 PathHunter beta-arrestin cells, luminescence, 90 min; % of EA-reagent control over plate median; activation, % at 11.2 µM;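 active means mean percent activation across replicates above the confirmation screen cutoff of 4.91%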
GPR119 ag – GPR119 activation, counter-screen for GPR151 activators; shares compounds with GPR151 activ; 0.3% of 6,700 active; GPR119 PathHunter beta-arrestin cells, luminescence, 90 min; 0 = compound-well median, 100 = enzyme-acceptor control; activation, % at 11.2 µM;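 active means mean percent activation in the counterscreen above 29.09%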;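 further: counterscreen on off-target GPR119 to flag nonselective hits from the GPR151 activator screen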
Active calls of the source: *; . = no result shown; ! = repeats disagree. Only some compounds are listed: those with a hit (about 3.5% of all), similar ones and a draw of the others.

SMILES	MITF inh	GPR151 activ	FBW7 act	TEAD-YAP block	GPR151 confirm	GPR119 ag
CC1(C)CC(=O)C2=C(C1)N(c1ccccc1)C(=O)CC2c1ccccc1 (stereo unspecified)	13	6.8*	0	2	0	-7
O=C(NCc1ccc(F)cc1)N1CCC(c2ccccc2)C1 (stereo unspecified)	6	1	0	11	.	.
COc1ccc(CCn2c(=S)[nH]c3cc(C(=O)N4CCC(C(N)=O)CC4)ccc3c2=O)cc1OC	14	6.1*	0	-3	-2	-4
CN(Cc1ccccc1)S(=O)(=O)c1cc(Br)cnc1N	4	0	0	-2	.	.
O=C(c1ccco1)N1CCN(c2nccn3c(-c4cccc(Cl)c4)cnc23)CC1	18	6.9*	0	-1	1	21
Cc1ccc(Sc2cc(C(=O)NC3CCC(C)CC3)c3ccccc3n2)cc1 (stereo unspecified)	4	0	0	-3	.	.
CC(=O)c1nc2ccccc2n1S(=O)(=O)c1ccc(Cl)cc1	1	5.2*	0	-1	-1	-13
O=C(COc1ccccc1F)N1CCCCC1	10	2	0	-25	.	.
CC(=O)Oc1ccc2occ(C(=O)CCN3CCOCC3)c2c1	14	1	0	6	.	.
COc1ccc(CN2CCN(Cc3cnc(-c4ccccc4)s3)CC2CCO)cc1C (stereo unspecified)	-5	6.7*	0	13	0	-4
CCOC(=O)CSC1=C(C#N)C(c2ccco2)C(C(=O)Nc2ccccc2)=C(C)N1 (stereo unspecified)	-3	5.0*	1	-8	1	-1
CC(=O)N1CCN(Cc2ccc(Cl)s2)CC1C(=O)N1CCCC1 (stereo unspecified)	6	0	0	2	.	.
O=C(Cn1c(=O)n(Cc2cccs2)c(=O)c2ccc(Cl)cc21)NCC1CCCO1 (stereo unspecified)	11	2	0	6	.	.
Cc1[nH]ncc1-c1ccc(NC(=O)C2COc3c(F)cccc3C2)c(OCCN(C)C)c1 (stereo unspecified)	0	-2	0	0	.	.
COc1cccn2c(C(=O)NCc3cccc(OC(C)C)c3)c(C(F)(F)F)nc12	6	0	0	5	.	.
O=C(Nc1ccccc1)C1CCCN1C(=O)NC1CCCCC1 (stereo unspecified)	-8	0	0	0	.	.
CCOc1ccccc1N1CCN(S(=O)(=O)c2ccccc2[N+](=O)[O-])CC1	-4	5.7*	0	0	-1	-5
COCCCNc1nc2c(S(=O)(=O)c3ccccc3)nnn2c2ccccc12	6	-1	0	-1	.	.
CCOC(=O)CSc1nc(N)c2c3c(sc2n1)CCCC3	-3	13*	1	-8	-1	0
COc1cc(NC(=O)c2ccccc2OC)c(C(=O)O)cc1OC	-22	6.7*	0	2	0	2
CCOC(=O)c1c(NC(=O)c2cccc(S(=O)(=O)N3CCCCC3)c2)sc(C)c1C	4	0	0	-8	.	.
COc1ccc(N(CCCN2C(=O)c3cccc4cccc(c34)C2=O)C(=O)c2ccc([N+](=O)[O-])cc2Cl)cc1	-4	12*	0	5	0	0
c1ccc(-c2nc(NCCCN3CCOCC3)cc(-c3ccncc3)n2)cc1	5	-2	0	10	.	.
COc1ccc(NC(=O)c2sc3ncnc(N4CCc5ccccc5C4)c3c2C)cc1Cl	-4	-1	0	-9	.	.
Cc1cc(-n2c(SCc3ccccc3)nc3ccsc3c2=O)ccc1Cl	1	5.6*	0	-7	1	8
SMILES	MITF inh	GPR151 activ	FBW7 act	TEAD-YAP block	GPR151 confirm	GPR119 ag
CCOC(=O)c1c(NC(=O)CC)sc2c1CCCC2	-6	5.1*	0	8	0	2
O=P(CCCO)(c1ccccc1)c1ccccc1	30	10*	0	-3	1	15
CN1CCN(/N=C(\NO)c2nonc2N)CC1	-18	13*!	0	-25	0	-1
CCC(=O)Nc1ccc(Oc2ccc3c(c2)C(=O)NC3=O)cc1	-13	1	0	-2	.	.
COc1ccc(OC)c(NC(=O)CCC(=O)Nc2cc(OC)ccc2OC)c1	-11	0	0	-4	.	.
COc1ccc(C(=O)n2c(=S)nc3cccc(C)n32)cc1	-2	2	0	11	.	.
Cc1cc(C)c2sc(NC(=O)CCC3CCCC3)nc2n1	-6	5.3*	0	-11	1	-7
O=C(O)c1ccccc1N=Nc1ccc(O)c2ncccc12	34	0	0	-9	.	.
COc1ccccc1CN1CCN(Cc2ccc(C)cc2)C(CCO)C1 (stereo unspecified)	5	1	0	7	.	.
CC(=O)c1cccc(N(CC(=O)N2CCCCCC2)S(C)(=O)=O)c1	7	-3	0	1	.	.
CCOC(=O)c1cccc(NC(=O)COc2ccc(C(C)C)c(C)c2)c1	10	5.0*	1	-11	0	4
Cc1ccc(NC(=O)C(CC(=O)O)NCc2ccco2)cc1 (stereo unspecified)	-5	7.6*	0	-6	0	3
COCCn1c(SCC(=O)NC2CCCC2)nnc1-c1ccncc1	0	0	0	-3	.	.
CC(=O)N1CCN(C(=O)CSc2nnc(Cc3cccs3)n2C2CCCCC2)CC1	8	-1	1	11	.	.
CCOc1ccc(NC(=O)c2sc3ncn(CC(=O)N4CC(C)CC(C)C4)c(=O)c3c2C)cc1 (stereo unspecified)	2	6.3*	0	20	-1	0
COc1cccc(/C=N\Nc2cn[nH]c(=O)c2Cl)c1OC	-1	0	0	-10	.	.
Brc1ccc2c(ccc[n+]2C/C=C/c2ccccc2)c1	-3	6.2*	0	14	1	-7
Clc1ccccc1OCCN1CCNCC1	3	5.4*	0	7	1	9
Cc1cnc(Nc2ccccc2)nc1NCCOc1ccccc1	-6	6.0*	0	7	1	1
Cc1cc(C)nc(SCC(=O)N2CCCCC2)n1	13	7.5*	0	-2	0	15
COc1cc(/C=C/c2nnc3c4ccccc4ncn23)cc(OC)c1OC	-2	8.4*	0	1	1	9
CCOC(=O)CN1C(=O)C2(OCCCO2)c2cc(C)ccc21	5	5.7*	0	6	1	-1
CCOC(=O)c1c(C)n(C)c2ccc(OC(=O)c3cccc(OC)c3)cc12	-19	0	0	-10	.	.
COC(=O)C1=C(C(=O)c2ccccc2)C(=O)C(=O)N1c1cccc2ccccc12	6	-1	0	-56	.	.
O=C(c1ccc(Cl)cc1)N1CCN(c2ccc([N+](=O)[O-])c(NCc3ccco3)c2)CC1	8	6.0*	0	-7	-1	-13
CC(=O)Nc1ccc(Nc2nc(NC3CCC(O)CC3)nc3c2ncn3C(C)C)cc1 (stereo unspecified)	-3	-3	0	6	.	.
N#C/C(=N\Nc1ccc([N+](=O)[O-])cc1)C(=N)N1CCCCCC1	26	-1	0	-64	.	.
